Assay outcomes: PubChem BioAssay, National Center for Advancing Translational Sciences (NCATS)
HCV inhibitor – qHTS Assay for Inhibitors of Hepatitis C Virus (HCV); Huh7.5.1 HCVcc-Cre infection, luciferase reporter, 44 h; Potency, µM (highest dose often 41.8 µM), without a hit: top-dose activity change, negative = inhibition, hits mostly inhibitors; actives 3.4% (n = 340,000); AID 651820, 2012; note: potency is the fitted concentration of half-maximal effect
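Whole-lifecycle infectious HCVcc-Cre system; cells 1,000/well, compound then virus (~0.5 moi) added 4 h after plating, 44 h culture. Luciferase read 15 sec following 15 min substrate incubation, room temp.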
VACV mCherry inh – qHTS for Stage-Specific Inhibitors of Vaccinia Orthopoxvirus: mCherry Reporter Primary qHTS. AID 720579, 2013. actives 0.63% (n = 310,000). Potency, µM (top dose mostly 36.5 µM), without a hit: top-dose activity change, negative = inhibition, actives largely listed as inhibitors. Vaccinia virus mCherry reporter infection, fluorescence; calls by dose curve; tested in A549 cells; note: potency is the fitted concentration of half-maximal effect; nearly all actives have a fitted effect of over 35% in size
HCMV antiviral – qHTS Assay for inhibitors of the human cytomegalovirus (HCMV); HFF cells, HCMV-luciferase reporter, 72 h; active compounds read low; activity change, negative = inhibition, % at 57.5 µM; actives 4.5% (n = 410,000); AID 1259415, 2018; in the data active = activity change below about -60%; inconclusive = no clear call, values can overlap the other calls; inactive = above about -39%
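Two compound doses tested in HFFs infected with HCMV-luciferase, MOI 1 PFU/cell, 72 h at 37C. Lysate luminescence read with OneGlo; data normalized against buffer-only and 10uM Salinomycin inhibitor controls.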
FMDV antiviral – High Throughput Screening for Foot and Mouth Disease Virus Antivirals. FMDV antiviral cell-based qHTS. Potency, µM (top dose mostly 57.9 µM), for inactives: at the highest dose activity change, negative = inhibition, usual class: inhibitors. actives 1.2% (n = 410,000); calls by dose curve; tested in HEK293T cells; note: read-out not given here; potency is the fitted concentration of half-maximal effect; nearly all actives have a fitted effect of over 45% in size
FBPA Giardia inh – qHTS Assay for Inhibitors of Fructose-1,6-bisphosphate Aldolase from Giardia Lamblia; A8B2U2; purified Giardia FBPA; Potency, µM (series often up to 59.6 µM), without a hit: at the top dose activity, negative = inhibition, usual class: inhibitors; actives 0.71% (n = 290,000); AID 2451, 2010; note: potency is the fitted concentration of half-maximal effect; nearly all actives have a fitted effect of over 55% in size
Target sequence (A8B2U2 whole entry, looked up): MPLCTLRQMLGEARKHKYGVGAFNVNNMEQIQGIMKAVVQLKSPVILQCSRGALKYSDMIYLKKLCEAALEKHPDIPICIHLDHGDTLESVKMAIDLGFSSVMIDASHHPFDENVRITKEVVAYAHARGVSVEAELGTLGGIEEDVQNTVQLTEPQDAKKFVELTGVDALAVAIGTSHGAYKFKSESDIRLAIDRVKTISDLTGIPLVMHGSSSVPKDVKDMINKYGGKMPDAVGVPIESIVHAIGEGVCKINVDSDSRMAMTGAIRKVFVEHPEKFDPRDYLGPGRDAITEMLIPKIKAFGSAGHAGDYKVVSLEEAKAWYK
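Giardia FBPA (40 nM reagent) was preincubated 10 min at RT with compound (up to 57.5 uM final), then substrate plus GAPDH/TPI/NAD/arsenate coupling system with diaphorase/resazurin was added; resorufin fluorescence (525/598 nm) was read after 20 min.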
Vaccinia Venus – qHTS for Stage-Specific Inhibitors of Vaccinia Orthopoxvirus: Venus Reporter Primary qHTS; Potency, µM (series often up to 36.5 µM), for the others: at the highest dose activity change, negative = inhibition, usual class: inhibitors; Vaccinia virus Venus reporter expression, fluorescence; AID 720580, 2013; actives 0.46% (n = 330,000); calls by dose curve; tested in A549 cells; note: potency is the fitted concentration of half-maximal effect; nearly all actives have a fitted effect of over 30% in size
Numbers without * were called inactive; i = inactive; ? = inconclusive; . = no result given; + = active, no number; ! = a repeat was not active; [ ] = another dose, or the depositor's remark. In the library only some 7.5% were active in any assay of this set; here they are far more common. Unless noted, calls come from the whole dose curve; as a rule, active = well fitted curve in the direction sought with a large enough effect; inconclusive = small, poorly fitted or top-dose-only effect, or another doubt; inactive = no such curve, though single readings can be large; an effect the other way counts as inactive or inconclusive. % is set by controls: 0 for no effect and ±100 for the full control effect.

SMILES	HCV inhibitor	VACV mCherry inh	HCMV antiviral	FMDV antiviral	FBPA Giardia inh	Vaccinia Venus
COc1cc(C(=S)N2CCCC2)cc(OC)c1OS(=O)(=O)c1ccc(NC(C)=O)cc1	-26%	-28%	-23	-16%	11%	-21%
CS(=O)(=O)N1CCN(c2ccccc2NC(=O)c2ccc(-c3ccc(Br)cc3)o2)CC1	6.3µM*	.	0	-4%	3%	.
Cc1ccc(C)c(-c2nnc(NC(=O)c3ccc([N+](=O)[O-])o3)o2)c1	?	?	-74*	-13%	.	?
C=CCN(CC=C)c1ncnc2[nH]ncc12	-5%	i	-86*	14%	.	-1%
C=CCc1ccc(OCCCN2CCCC(C)C2)c(OC)c1 (stereo not given)	25µM*	.	32	-4%	-24%	.
Cc1ccc(/C=N/NC(=O)c2cc(-c3ccccc3)nc3ccccc23)o1	-17%	?	-33	-8%	.	-21%
CCOP(=O)(CCP(=O)(OCC)OCC)OCC.C[CH2][Sn]([Cl])([Cl])[CH2]C	1.6µM*	-6%	-101*	2.8µM*	.	-23%
O=C(Nc1ccc(N2CCOCC2)cc1)c1cccc(S(=O)(=O)N2CCCCCC2)c1	?	.	?	-15%	-1%	.
Cc1onc(-c2ccccc2Cl)c1C(=O)Nc1cccc2cccnc12	7.1µM*	?	-99*	?	-26%	-24%
CN1OC(C)(CC(=O)NCc2nccs2)N=C1c1cccc(Br)c1 (stereo not given)	.	.	-11	.	.	.
CCCCCCCCCCCCCCCCn1cc[n+](CC(C)=O)c1	?	.	.	?	2%	.
Cc1nc2sc(C(c3cccs3)N3CCN(c4cccc(Cl)c4)CC3)c(O)n2n1 (stereo not given)	-29%	?	-62*	0%	6%	?
Cc1ccc(Cc2cnc(NC(=O)c3ccco3)s2)cc1	?	-14%	1	.	1%	?
CCn1c(=O)c2cc(C(=O)NCCN3CCOCC3)sc2c2ccccc21	11µM*	i	153	-1%	1%	-14%
Cc1ccc(C(=O)N/N=C/c2ccc(-c3cccc(C(F)(F)F)c3)o2)cn1	?	?	?	32µM*	6%	?
CCCN1C2CCCC1CC(NC(=O)Nc1cccc(C(C)=O)c1)C2 (stereo not given)	2.8µM*	.	41	7%	6%	.
C=CC[n+]1c(-c2ccccc2)csc1NC(C)(C)C	5%	?	-9	-17%	-8%	4%
CCOC(=O)N1CCN(C(=O)c2ccc(N(C)S(=O)(=O)c3ccc(C)cc3)cc2)CC1	14µM*	.	-19	-21%	.	.
COc1ccc(Cc2nc3ccc(C(=O)NCCc4cccc(C)n4)cc3o2)cc1	-19%	.	?	-2%	.	.
N.N.O=C(O)C1(C(=O)O)CCC1.[Pt]	.	-15%	.	-12%	18µM*!	-9%
COCCC(=O)NNS(=O)(=O)c1ccc(Cl)cc1	30%	-13%	11	-2%	1%	-6%
CC(=O)c1ccc(N2CCN(C(=O)c3cc4c(-c5ccccc5F)nn(C)c4s3)CC2)cc1	14µM*	-21%	-13	?	-1%	?
Cc1ccc(CN2C(=O)C(O)(c3c(C)[nH]c4ccccc34)c3ccccc32)cc1 (stereo not given)	.	-8%	17	-6%	.	-5%
COc1ccc(CCNC(=O)c2ccc(-c3ccc([N+](=O)[O-])cc3Cl)o2)cc1	-17%	-8%	-6	?	4%	-2%
COc1ccc(C(C)=O)c(Oc2cc(NN3CCCCC3)c([N+](=O)[O-])cc2[N+](=O)[O-])c1	41%	?	17	-14%	9%	3.2µM*
SMILES	HCV inhibitor	VACV mCherry inh	HCMV antiviral	FMDV antiviral	FBPA Giardia inh	Vaccinia Venus
Cc1cccc(C(=O)Nc2ccc(N3CCN(C(=O)c4ccco4)CC3)cc2)c1	-27%	-25%	-25	7%	-3%	-9%
Cc1ccc(CN(C#N)c2nc(C)cc(C)n2)cc1	5%	-9%	-15	1%	9%	-18%
Cc1ccc(S(=O)(=O)CCc2nc3ccccc3n2CCC#N)cc1	?	-24%	-81*	-26%	2%	-21%
O=C(NC1CCCCC1)N1CCC(c2nc(-c3ccc(S(=O)(=O)N4CCCC4)cc3)no2)CC1	?	-12%	-62*	?	1%	-1%
CS(=O)(=O)c1ccc(S(=O)CC(=O)OCc2ccccc2)c([N+](=O)[O-])c1 (stereo not given)	?	-22%	-101*	8.9µM*	?	-14%
COC(=O)c1ccccc1-c1cc(C)cc2c1OC(CNC(=O)C1CCCO1)C2 (stereo not given)	.	-20%	.	-2%	.	-18%
CC(=O)c1ccc(NC(=O)C2C3C=CC(C3=C(c3ccccc3)c3ccccc3)C2C(=O)O)cc1 (stereo not given)	4%	-7%	29	-5%	10%	-26%
CCOC(=O)C1(CCOc2ccccc2)CCN(Cc2ccc(-n3cccn3)cc2)CC1	2.5µM*	?	-61*	?	-2%	?
C[N+](C)(C)CC1CCCC(C[N+](C)(C)C)C1=O (stereo not given)	2.2µM*	-12%	-28	?	.	-2%
COc1cc2c(cc1OC)C13CCN4CC5=CCOC6CC(=O)N2C1C6C5CC43 (stereo not given) (tested in a mixture with another compound)	4%	-5%	-10	-6%	-3%	+
Cc1ccc(S(=O)(=O)CCc2nc3ccccc3[nH]2)cc1	-1%	-6%	-69*	5%	0%	-11%
Cn1cc(C(=O)c2ccc(Cl)cc2Cl)cc1C(=O)O	16%	-21%	-1	-2%	0%	-8%
Cc1cc(C)c(S(=O)(=O)Nc2cccc3cccnc23)c(C)c1	.	.	.	.	-3%	.
Nc1cc(C(F)(F)F)ccc1NCCc1ccccn1	4%	-26%	-32	0%	6%	-1%
CCOc1ccc(-c2[nH]ncc2-c2ccc(OC)c(OC)c2)c(O)c1	?	.	?	0%	0%	.
COc1ccc(/C=N\NC(=O)c2cc(O)c(O)c(O)c2)cc1COc1ccc(C(=O)OCC(C)C)cc1	5.6µM*	-18%	0	13%	?	-21%
COc1ccc(/C=N/NC(=O)c2nc(-c3ccccc3)cc(-c3ccccc3)n2)cc1O	?	?	27	-10%	-6%	?
Cc1ccc(S(=O)(=O)N2CCCCC2)cc1NC(=O)COC(=O)C1CC1	.	-28%	-31	-14%	.	-9%
Cc1ccc(C(=O)N/C(=C\c2ccc(Br)cc2)c2nc(=S)[nH][nH]2)cc1	26%	-8%	-71*	.	-16%	?
